Unmarked numbers belong to inactive results. Results filed as inconclusive are left out. For some assays here: Results with a measured potency or affinity are listed apart. Activity calls are given as the source filed them. Unless noted, how the calls were made is not given here.

The conditions of assay [1]: Ebola virus entry assay, green fluorescence channel.
The conditions of assay [2]: Ebola virus entry assay, blue channel fluorescence.
The conditions of assay [3]: Ebola virus entry assay, ratio channel.
For assay [4] the following is noted: Ebola virus entry assay, green channel fluorescence.
The conditions of assay [5]: Ebola virus entry assay, reporter ratio channel; Channel type: primary.
The nature of assay [6]: qHTS assay for measurement of the activity of small molecule inhibitors on Zika virus induced Caspase-3 activity in human astrocytoma cells (AID 1224859; active means well fitted inhibition curve with a large enough effect;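 further: plate controls were ZIKV-infected untreated cells for no effect and uninfected cells for full effect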). The note with it: SNB-19 ZIKV-induced caspase-3/7, luminescence, 6 h; series mostly up to 45.7 µM. The procedure, abridged: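 Luminescence read-out (Caspase-Glo 3/7, 30 min RT) of caspase activity in SNB-19 cells infected 6 h with ZIKV, 2 FFU/cell, after 1 h compound pretreatment; % inhibition from induction normalised to uninfected (0%) and infected (100%) wells.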
On the technique in general: qHTS replaces the single test concentration by a dilution series.

The nature of assay [7]: qHTS assay for measurement of the activity of small molecule inhibitors on Zika virus induced Caspase-3 activity in human iPSC derived neural progenitor cells (hNPCs) (AID 1224857; active means well fitted inhibition curve with a large enough effect; further: % of control where 0% means no effect; nearly all actives have a fitted effect of over 65% in size). The note with it: hNPCs ZIKV-induced caspase-3/7, Caspase-Glo luminescence, 6 h; series mostly up to 45.7 µM. The method in brief:
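hNPCs seeded 350 cells/well, cultured 16–20 h; compounds added 1 h before ZIKV (2 FFU/cell), 37 C 6 h. Caspase-Glo 3/7 luminescence after 30 min RT; % inhibition from induction scaled to uninfected (0%) and infected (100%) wells.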
Wherever efficacy is given: 0% is about no effect.

On to `CCC1(CC)C(=O)NC(=O)NC1=O`, for which the efficacy in assay [1] was -16.1%. The outcome in assay [2], in assay [3], in assay [4], in assay [5] and in assay [6] was inactive.
On to `CNC(=O)NC(O)C(Cl)(Cl)Cl` (centres undefined), for which, in assay [1], the efficacy was -36.8%. Moreover, the molecule was classed as inactive in assay [2], in assay [3], in assay [4], in assay [5] and in assay [6]. The Potency entry in assay [7] is “inactive”.
For the molecule `CCS(=O)(=O)C(C)(C)S(=O)(=O)CC`, the efficacy in assay [1] was -10.5%. In addition, the molecule was classed as inactive in assay [2], in assay [3], in assay [4], in assay [5] and in assay [6]. Moreover, the Potency result in assay [7] was “inactive”.
The AC50 is the midpoint of the concentration-response curve, whichever way the signal moves. Consider `CC(C)=CCN1CC[C@@]2(C)c3cc(O)ccc3C[C@@H]1[C@@H]2C`, for which the efficacy in assay [1] is 36%. Moreover, the half-maximal activity concentration (AC50) in assay [2], in assay [3] and in assay [5] was 31.6 µM (active) in each case. Besides, the molecule was classed as inactive in assay [4] and in assay [6]. In assay [7], the Potency result is “inactive”.
In the case of `[O-][n+]1ccccc1SSc1cccc[n+]1[O-]`, the efficacy in assay [1] is 40.7%. The AC50 in assay [2], in assay [3] and in assay [5] was 1.26 µM (active) each time.
`CN1CCC(OC(c2ccccc2)c2ccccc2)CC1`: the efficacy in assay [1] is 74.4%. Also, the values for the half-maximal activity concentration (AC50) in assay [2], in assay [3] and in assay [5] were 14.1 µM (active), 10 µM (active) and 10 µM (active), respectively.
With `O=C1C(c2[nH]c3ccccc3c2O)=Nc2ccccc21`, the efficacy in assay [1] is 51.6%. In addition, the molecule was classed as inactive in assay [2], in assay [3] and in assay [5].
`CCN(CC)CCOc1ccc(Cc2ccccc2)cc1`: the efficacy in assay [1] was 70.7%. For the same molecule, the figures for the concentration at half-maximal activity (AC50) in assay [2], in assay [3] and in assay [5] were 7.94 µM (active), 3.55 µM (active) and 3.55 µM (active), respectively.
Consider `c1ccc(-c2ccc(C(c3ccccc3)n3ccnc3)cc2)cc1` (centres undefined), for which the efficacy in assay [1] was 98.3%. Also, the half-maximal activity concentration (AC50) in assay [2] is 12.6 µM (active); in assay [3], 14.1 µM (active); in assay [5], 14.1 µM (active).
For `COc1ccc2cc1Oc1ccc(cc1)C[C@H]1c3c(cc4c(c3Oc3cc5c(cc3OC)CCN(C)[C@@H]5C2)OCO4)CCN1C`, in assay [1], the efficacy was 73.2%. Further, the AC50 in assay [2], in assay [3] and in assay [5] was 1.12 µM (active) in each case.
On to `Cc1ccc2c(c1)c1c3n2CCNC3CCC1` (centres undefined), for which the efficacy in assay [1] was 68.3%. Besides, the half-maximal activity concentration (AC50) in assay [2], in assay [3] and in assay [5] was 28.2 µM (active) in each case.
For `C[C@@]12C(=O)OC(=O)[C@]1(C)C1CCC2O1`, the efficacy in assay [1] is 65.6%. Besides, the concentration at half-maximal activity (AC50) was 5.62 µM (active) in assay [2], 7.94 µM (active) in assay [3] and 7.94 µM (active) in assay [5].
Take `CCCCN(CCCC)CC(O)c1cc(Cl)cc2c1-c1ccc(Cl)cc1/C2=C/c1ccc(Cl)cc1` (centres undefined): the efficacy in assay [1] was 120%. Also, the concentration at half-maximal activity (AC50) in assay [2], in assay [3] and in assay [5] was 39.8 µM (active) throughout.
For the molecule `CN(C)CCOC1=Cc2ccccc2Sc2ccc(Cl)cc21`, the efficacy in assay [1] was 46.9%. Further, the half-maximal activity concentration (AC50) is 15.8 µM (active) in assay [2], 12.6 µM (active) in assay [3] and 12.6 µM (active) in assay [5].
Consider `CC1=C(C(=O)OC(C)C)C(c2cccc([N+](=O)[O-])c2)C(C(=O)OC2CN(C(c3ccccc3)c3ccccc3)C2)=C(N)N1` (centres undefined), for which, in assay [1], the efficacy is -152%. Besides, the figures for the AC50 in assay [2], in assay [3] and in assay [5] were 39.8 µM (active), 28.2 µM (active) and 28.2 µM (active), respectively.
Consider `Clc1ccc(C(Cn2ccnc2)OCc2c(Cl)cccc2Cl)c(Cl)c1` (centres undefined), for which, in assay [1], the efficacy is -112%. The concentration at half-maximal activity (AC50) was 14.1 µM (active) in assay [2], 8.91 µM (active) in assay [3] and 8.91 µM (active) in assay [5].
As to `CCCCCCOC(=O)NC(=N)c1ccc(NCc2nc3cc(C(=O)N(CCC(=O)OCC)c4ccccn4)ccc3n2C)cc1`, in assay [1], the efficacy is 128%. The results for the AC50 in assay [2], in assay [3] and in assay [5] were 3.55 µM (active), 3.16 µM (active) and 3.16 µM (active), respectively.
In the case of `c1ccc(CN(CC2=NCCN2)c2ccccc2)cc1`, the efficacy in assay [1] is 60.7%. Further, the AC50 in assay [2] and in assay [5] was 39.8 µM (active) in each case. Moreover, the result in assay [3] was inactive.
Turning to `CN(C)CCn1nnnc1SCC1=C(C(=O)O)N2C(=O)[C@@H](NC(=O)Cc3csc(N)n3)[C@H]2SC1`, the efficacy in assay [1] was 40.8%. Also, the AC50 in assay [2] was 17.8 µM (active); in assay [3] it was 28.2 µM (active); in assay [5], 28.2 µM (active).
In the case of `CCCCc1ccc2nc(NC(=O)OC)[nH]c2c1`, the efficacy in assay [1] is 19%. Besides, the concentration at half-maximal activity (AC50) in assay [2] was 15.8 µM (active). In addition, the outcome in assay [3] and in assay [5] was inactive.
Take `C[C@@H]1CCC[C@H](C)N1CCCC(O)(c1ccccc1)c1ccccn1` (some centres undefined): the efficacy in assay [1] is 81.9%. Further, the AC50 in assay [2] is 25.1 µM (active); in assay [3], 22.4 µM (active); in assay [5], 22.4 µM (active).
`O=C1NCCN1CCN1CCC(c2cn(-c3ccc(F)cc3)c3ccc(Cl)cc23)CC1`: the efficacy in assay [1] is -279%. Also, the AC50 in assay [2] was 0.891 µM (active); in assay [3], 1 µM (active); in assay [5], 1 µM (active).
For `Nc1c2c(nc3ccccc13)CCCC2`, the efficacy in assay [1] was 49.8%. Besides, the concentration at half-maximal activity (AC50) in assay [2], in assay [3] and in assay [5] was 31.6 µM (active) throughout.
In the case of `Cc1ccc(/C(=C\CN2CCCC2)c2ccccn2)cc1`, the efficacy in assay [1] is 48.9%. In addition, the results for the AC50 in assay [2], in assay [3] and in assay [5] were 31.6 µM (active), 28.2 µM (active) and 28.2 µM (active), respectively.
In the case of `CCC(=O)c1ccc2c(c1)N(CCCN(C)C)c1ccccc1S2`, the efficacy in assay [1] is 153%. For the same molecule, the half-maximal activity concentration (AC50) in assay [2] is 20 µM (active); in assay [3] it was 17.8 µM (active); in assay [5], 17.8 µM (active).
Consider `O=C(CCCN1CC=C(n2c(=O)[nH]c3ccccc32)CC1)c1ccc(F)cc1`, for which, in assay [1], the efficacy was 51%. In addition, the AC50 in assay [2], in assay [3] and in assay [5] was 17.8 µM (active) in each case.
With `CCCCN1CCCC1C(=O)Nc1c(C)cc(C)cc1C` (centres undefined), the efficacy in assay [1] was 111%. The molecule was classed as inactive in assay [2], in assay [3] and in assay [5].

Source of the values: PubChem BioAssay (NCATS).
